Values joined by “and” are separate entries in the source; they are usually repeats but may differ in a detail not shown here. Identical values can stand only once. Some compounds were tested as several samples or in several runs, with calls that do not always agree. Active and inactive are the calls of the source. The calls were made as follows: active = hit-call score of the fitted dose curve at least 0.9, where 1 is the maximum; inactive = score below 0.9.

Sequence of Cellular tumor antigen p53 (Homo sapiens) (P04637 whole entry, looked up): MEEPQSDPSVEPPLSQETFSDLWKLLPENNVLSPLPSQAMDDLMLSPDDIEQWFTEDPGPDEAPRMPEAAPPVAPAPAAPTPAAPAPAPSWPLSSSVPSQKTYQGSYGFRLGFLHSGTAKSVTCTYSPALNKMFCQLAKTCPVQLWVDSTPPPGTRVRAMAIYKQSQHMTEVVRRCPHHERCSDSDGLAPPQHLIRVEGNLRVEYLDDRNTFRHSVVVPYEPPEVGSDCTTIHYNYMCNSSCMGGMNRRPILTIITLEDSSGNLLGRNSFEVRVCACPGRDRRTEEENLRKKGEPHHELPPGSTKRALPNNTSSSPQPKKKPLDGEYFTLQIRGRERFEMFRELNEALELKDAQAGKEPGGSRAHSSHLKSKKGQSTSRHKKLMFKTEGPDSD

Read-out in the first assay: TIMP1, TIMP1 (gene 7076)
Nature of the assay: LTEA_HepaRG_TIMP1: Life Technologies and Expression Analysis (LTEA) Assay for TIMP1 using HepaRG (AID 2283534).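 As to outcome: TaqMan qRT-PCR signal normalized to ACTB GAPDH and POLR2A housekeeping genes.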 The conditions noted are these: mRNA level, 48 h; actives raise or lower the signal. Summed up: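 TIMP1 induction or repression in HepaRG cells after 48 h chemical exposure (eight concentrations, highest 100 uM), assessed by normalized qRT-PCR with bidirectional fitting to DMSO controls.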
On to `CC/C(=C(\c1ccccc1)c1ccc(OCCN(C)C)cc1)c1ccccc1`, for which the concentration at half-maximal activity (AC50) (in general, the midpoint of the concentration-response curve, whichever way the signal moves) is 83.7 µM (active) and the call was inactive.

With `O=C(c1ccc(OCCN2CCCCC2)cc1)c1c(-c2ccc(O)cc2)sc2cc(O)ccc12`, the concentration at half-maximal activity (AC50) was 50 µM (active).

Turning to `CCCCOCCOCCO`, the compound was classed as inactive.

Turning to `C#C[C@]1(O)CC[C@H]2[C@@H]3CCc4cc(O)ccc4[C@H]3CC[C@@]21C`, the call was inactive.

As to `C[C@]12CC[C@@H]3c4ccc(O)cc4CC[C@H]3[C@@H]1CC[C@@H]2O`, the compound was called inactive.

Take `COC(=O)c1ccc(C(=O)OC)cc1`: the call was inactive.

On to `C=C(C)C(N)=O`, for which the result was inactive.

Read-out in another assay: Tumor necrosis factor receptor 1 (TNFRSF1A), TNFRSF1A (gene 7132)
Nature of the assay: LTEA_HepaRG_TNFRSF1A: Life Technologies and Expression Analysis (LTEA) Assay for Tumor necrosis factor receptor 1 (TNFRSF1A) using HepaRG (AID 2283535). The conditions noted are these: mRNA level, 48 h; actives raise or lower the signal. Summed up: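 Assay uses 48 h chemical treatment of differentiated HepaRG monolayers, tested in duplicate at eight concentrations from 100 uM downward in 0.5% DMSO. mRNA is normalized to ACTB, GAPDH and POLR2A, with induction or suppression fitted relative to vehicle.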
Consider `CC/C(=C(\c1ccccc1)c1ccc(OCCN(C)C)cc1)c1ccccc1`, for which the concentration at half-maximal activity (AC50) is 66.3 µM (active) and the result was inactive.

As for `O=C(c1ccc(OCCN2CCCCC2)cc1)c1c(-c2ccc(O)cc2)sc2cc(O)ccc12`, the compound was classed as inactive.

In the case of `CCCCOCCOCCO`, the result was inactive.

As for `C#C[C@]1(O)CC[C@H]2[C@@H]3CCc4cc(O)ccc4[C@H]3CC[C@@]21C`, the outcome was inactive.

Take `C[C@]12CC[C@@H]3c4ccc(O)cc4CC[C@H]3[C@@H]1CC[C@@H]2O`: the result was inactive.

Consider `COC(=O)c1ccc(C(=O)OC)cc1`, for which the outcome was inactive.

As for `C=C(C)C(N)=O`, the outcome was inactive.

Read-out in the next assay: Thyroid Hormone Responsive (THRSP), THRSP (gene 7069)
The assay can be described thus: LTEA_HepaRG_THRSP: Life Technologies and Expression Analysis (LTEA) Assay for Thyroid Hormone Responsive (THRSP) using HepaRG (AID 2283536). The conditions noted are these: mRNA level, 48 h; actives raise or lower the signal. In short, it runs like this: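 Differentiated HepaRG cells treated 48 h in serum-free induction medium with 8 half-log concentrations up to 100 uM (0.5% DMSO), duplicates. THRSP mRNA by TaqMan qRT-PCR normalised to ACTB, GAPDH, POLR2A; bidirectional fit versus DMSO.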
Take `CC/C(=C(\c1ccccc1)c1ccc(OCCN(C)C)cc1)c1ccccc1`: the outcome was inactive.

`O=C(c1ccc(OCCN2CCCCC2)cc1)c1c(-c2ccc(O)cc2)sc2cc(O)ccc12`: the compound was called inactive.

With `CCCCOCCOCCO`, the compound was called inactive.

Take `C#C[C@]1(O)CC[C@H]2[C@@H]3CCc4cc(O)ccc4[C@H]3CC[C@@]21C`: the compound was called inactive.

With `C[C@]12CC[C@@H]3c4ccc(O)cc4CC[C@H]3[C@@H]1CC[C@@H]2O`, the call was inactive.

Turning to `COC(=O)c1ccc(C(=O)OC)cc1`, the result was inactive.

As to `C=C(C)C(N)=O`, the result was inactive.

Read-out in another assay: Cellular tumor antigen p53 (Homo sapiens) (UniProt P04637)
Nature of the assay: LTEA_HepaRG_TP53: Life Technologies and Expression Analysis (LTEA) Assay for Tumor Protein P53 (TP53) using HepaRG (AID 2283537). The conditions noted are these: mRNA level, 48 h; actives raise or lower the signal. Summed up:
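Differentiated HepaRG cells in serum-free induction medium exposed 48 h in duplicate to 8 half-log concentrations, top 100 uM, 0.5% DMSO. TP53 mRNA by TaqMan qRT-PCR (Fluidigm), normalized to ACTB, GAPDH, POLR2A; fitted bidirectionally versus DMSO.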
For the compound `CC/C(=C(\c1ccccc1)c1ccc(OCCN(C)C)cc1)c1ccccc1`, the AC50 was 45.8 µM (active) and 40 µM (active).

For the compound `O=C(c1ccc(OCCN2CCCCC2)cc1)c1c(-c2ccc(O)cc2)sc2cc(O)ccc12`, the call was inactive.

Regarding `CCCCOCCOCCO`, the compound was classed as inactive.

Take `C#C[C@]1(O)CC[C@H]2[C@@H]3CCc4cc(O)ccc4[C@H]3CC[C@@]21C`: the result was inactive.

For the compound `C[C@]12CC[C@@H]3c4ccc(O)cc4CC[C@H]3[C@@H]1CC[C@@H]2O`, the compound was classed as inactive.

Take `COC(=O)c1ccc(C(=O)OC)cc1`: the result was inactive.

For `C=C(C)C(N)=O`, the outcome was inactive.

Values taken from PubChem BioAssay (EPA / NIEHS).
